Assay results: ChEMBL document CHEMBL3988442, “University of Dundee, Small-Polar-MMV Screening Library” (2021)

biological target: AMP-activated protein kinase, AMPK (Homo sapiens) (UniProt P54646+O43741+P54619+Q9UGJ0+Q9Y478+Q13131+Q9UGI9); experiment: AMP-dependent Kinase enzyme assay. An in vitro enzyme assay that detects ADP turnover that is directly proportional to AMPK activity. This uses naive AMPK that is activated during the assay with MK-8722; format: functional; design: scale not given: direction of the effect not stated beside the values; details: 30 µM

| Structure (SMILES) | Percent Effect |
| --- | --- |
| CC(C)NC(=O)Cn1cc(-c2ccccc2)cn1 | 6.33% |
| Cc1nn(C)c(C)c1C1COCCN1C(=O)c1ccccc1 (stereo not given) | -2.73% |
| O=C(N1CCCO1)[C@@]12CCO[C@@H]1CCN(C1CCCCC1)C2 | -8.58% |
| CC(C(=O)NCc1ccc(N2CCNC(=O)C2)cc1)n1cncn1 (stereo not given) | -36.6% |
| Cn1cc(CCNC(=O)NCc2nnc3n2CCC3)cn1 | -4.15% |
| CO[C@H]1CN(Cc2cccc(C#N)c2)[C@@H]2COC[C@H]12 | -0.964% |
| CC(NC(=O)c1nc(=O)[nH][nH]1)c1ccc(OCC2CC2)c(F)c1 (stereo not given) | -0.945% |
| c1ccc(-c2noc(CN3CCC(c4ccn[nH]4)CC3)n2)cc1 | -9.82% |
| Cc1csc(N2CCN(C(=O)CCn3cncn3)CC2)n1 | -7.64% |
| Cc1cc(C2CCCN(C(=O)c3cnn(C)c3)C2)ccn1 (stereo not given) | 10.9% |
| CCN(CC)CCNC(=O)c1cnc(C(C)(C)C)s1 | 2.58% |
| CCC(=O)Nc1nnc(CCOc2cccc(OC)c2)s1 | 42.3% |
| CCCn1[nH]cc/c1=N\C(=O)CN1CCCC1c1c(C)nn(C)c1C (stereo not given) | -27.7% |
| O=C(c1ccnnc1)N1C[C@H](Oc2cccnc2)[C@H]2OCCC[C@H]21 | -1.06% |
| COc1ccc(CN2CCC(O)CC2)c(OC)c1 | -1.5% |
| CS(=O)(=O)Cc1cccc(C(=O)NCC2Cc3ccccc3O2)c1 (stereo not given) | 2.31% |
| O=C(CCc1cccs1)N1CCCCC1Cn1cccn1 (stereo not given) | -2.34% |
| CCOc1ccccc1OC1CCN(C(=O)c2ccc(=O)[nH]n2)CC1 | 2.58% |
| CN(C)CCNC(=O)c1ccc(OC2CCN(S(C)(=O)=O)CC2)c(Cl)c1 | -3.92% |
| N#Cc1ccc(C(=O)N2CCn3c(Cn4cccn4)cnc3C2)cc1 | 0.576% |

| Structure (SMILES) | Percent Effect |
| --- | --- |
| Cn1ccc(C(=O)NC2CCC23CCN(C(=O)c2ccncc2)CC3)c1 (stereo not given) | -2.76% |
| CNC(=O)[C@H]1C[C@H]2OCC[C@H]2N(Cc2cccc3ccccc23)C1 | 2.57% |
| COc1ccc(OCCCN2CCOC(Cn3cccn3)C2)cc1 (stereo not given) | 9.54% |
| Cc1nc2ccccc2nc1CN1CCCC1c1c(C)nn(C)c1C (stereo not given) | 5.44% |
| CCN(Cc1cccc(Cl)c1)Cc1nc2c(cnn2C)c(=O)[nH]1 | 3.13% |
| O=C(CN1CCCC1Cn1cncn1)NCCOc1cccc(F)c1 (stereo not given) | -3.72% |
| COc1ccc(CCN2CCN(C(=O)c3scnc3C)CC2)cc1 | 2.58% |
| O=C(c1ccnnc1)N1C[C@@H](OCC2CCCC2)[C@H]2OCCC[C@H]21 | 0.254% |
| CCc1ccc(CCC(=O)N2CCOCC2c2ncon2)cc1 (stereo not given) | 4.51% |
| CC(C)CN(C)c1ccc(C(=O)N2CCCC2c2cnn(C)c2)cn1 (stereo not given) | -6.48% |
| COc1ccc(CNCC(C)Oc2ccccn2)cc1Br (stereo not given) | -6.72% |
| CCc1nc(C2CCCN2CC(=O)Nc2c(C)nn(C)c2C)no1 (stereo not given) | -6.03% |
| Cn1c(Cn2cccn2)nnc1C1CCCN(c2ccncc2)C1 (stereo not given) | -4% |
| CN(C)C(=O)N1CCC2(CCCN(Cc3cnn(C)c3)C2)C1 (stereo not given) | 12% |
| O=C(C1=CCCC1)N1CCC[C@]2(C[C@@H](Oc3ncccc3F)CO2)C1 | -7.12% |
| Cn1ccc(C(=O)NC2CCC23CCN(C(=O)N2CCCC2)CC3)c1 (stereo not given) | 3.04% |
| Cc1cc(C)c2nc(CN3CCOC(CCO)C3)cc(O)c2c1 (stereo not given) | -1.47% |
| CNS(=O)(=O)c1ccc(C(=O)NC2CCc3nc(C)cn3C2)o1 (stereo not given) | 5.73% |
| O=C(CN1CCC(C(=O)c2cc(F)ccc2F)CC1)NC1CCCC1 | 13.8% |
| Cc1ncsc1CCC(=O)NCc1cc2n(n1)CCN(C(=O)N(C)C)C2 | -1.68% |

biological target: Sialic acid-binding Ig-like lectin 9 (Homo sapiens) (UniProt Q9Y336); experiment: Hs-Siglec9 ALPHAscreen SOP 20170721; design: scale not given: direction of the effect not stated beside the values; details: 10 µM
Sequence (Q9Y336 whole entry): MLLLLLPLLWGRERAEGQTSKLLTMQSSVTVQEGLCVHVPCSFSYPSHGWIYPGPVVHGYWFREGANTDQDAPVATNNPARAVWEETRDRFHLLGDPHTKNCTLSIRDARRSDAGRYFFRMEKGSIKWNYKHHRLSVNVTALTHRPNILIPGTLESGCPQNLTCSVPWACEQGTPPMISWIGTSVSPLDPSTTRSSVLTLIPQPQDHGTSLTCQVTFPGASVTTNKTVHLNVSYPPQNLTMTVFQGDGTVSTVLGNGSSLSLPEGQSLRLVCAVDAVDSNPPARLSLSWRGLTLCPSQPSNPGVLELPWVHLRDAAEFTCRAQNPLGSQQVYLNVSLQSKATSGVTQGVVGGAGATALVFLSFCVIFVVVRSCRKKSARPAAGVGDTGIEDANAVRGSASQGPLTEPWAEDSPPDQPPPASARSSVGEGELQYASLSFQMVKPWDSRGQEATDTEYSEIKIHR

| Structure (SMILES) | Percent Effect |
| --- | --- |
| CC(C)NC(=O)Cn1cc(-c2ccccc2)cn1 | -0.321% |
| Cc1nn(C)c(C)c1C1COCCN1C(=O)c1ccccc1 (stereo not given) | 2.06% |
| O=C(N1CCCO1)[C@@]12CCO[C@@H]1CCN(C1CCCCC1)C2 | 1.15% |
| CC(C(=O)NCc1ccc(N2CCNC(=O)C2)cc1)n1cncn1 (stereo not given) | 17.6% |
| Cn1cc(CCNC(=O)NCc2nnc3n2CCC3)cn1 | 10.9% |
| CO[C@H]1CN(Cc2cccc(C#N)c2)[C@@H]2COC[C@H]12 | 2.51% |
| CC(NC(=O)c1nc(=O)[nH][nH]1)c1ccc(OCC2CC2)c(F)c1 (stereo not given) | -1.85% |
| c1ccc(-c2noc(CN3CCC(c4ccn[nH]4)CC3)n2)cc1 | 9.87% |
| Cc1csc(N2CCN(C(=O)CCn3cncn3)CC2)n1 | 11.1% |
| Cc1cc(C2CCCN(C(=O)c3cnn(C)c3)C2)ccn1 (stereo not given) | 0.0727% |
| CCN(CC)CCNC(=O)c1cnc(C(C)(C)C)s1 | -11.2% |
| CCC(=O)Nc1nnc(CCOc2cccc(OC)c2)s1 | 1.2% |
| CCCn1[nH]cc/c1=N\C(=O)CN1CCCC1c1c(C)nn(C)c1C (stereo not given) | 15.7% |
| O=C(c1ccnnc1)N1C[C@H](Oc2cccnc2)[C@H]2OCCC[C@H]21 | -4.69% |
| COc1ccc(CN2CCC(O)CC2)c(OC)c1 | 2.82% |
| CS(=O)(=O)Cc1cccc(C(=O)NCC2Cc3ccccc3O2)c1 (stereo not given) | 0.841% |
| O=C(CCc1cccs1)N1CCCCC1Cn1cccn1 (stereo not given) | -15.4% |
| CCOc1ccccc1OC1CCN(C(=O)c2ccc(=O)[nH]n2)CC1 | 7.38% |
| CN(C)CCNC(=O)c1ccc(OC2CCN(S(C)(=O)=O)CC2)c(Cl)c1 | 19.3% |
| N#Cc1ccc(C(=O)N2CCn3c(Cn4cccn4)cnc3C2)cc1 | 1.75% |

| Structure (SMILES) | Percent Effect |
| --- | --- |
| Cn1ccc(C(=O)NC2CCC23CCN(C(=O)c2ccncc2)CC3)c1 (stereo not given) | 16.4% |
| CNC(=O)[C@H]1C[C@H]2OCC[C@H]2N(Cc2cccc3ccccc23)C1 | 2.56% |
| COc1ccc(OCCCN2CCOC(Cn3cccn3)C2)cc1 (stereo not given) | 3.31% |
| Cc1nc2ccccc2nc1CN1CCCC1c1c(C)nn(C)c1C (stereo not given) | 6.81% |
| CCN(Cc1cccc(Cl)c1)Cc1nc2c(cnn2C)c(=O)[nH]1 | -4.85% |
| O=C(CN1CCCC1Cn1cncn1)NCCOc1cccc(F)c1 (stereo not given) | 14.3% |
| COc1ccc(CCN2CCN(C(=O)c3scnc3C)CC2)cc1 | 0.569% |
| O=C(c1ccnnc1)N1C[C@@H](OCC2CCCC2)[C@H]2OCCC[C@H]21 | -1.77% |
| CCc1ccc(CCC(=O)N2CCOCC2c2ncon2)cc1 (stereo not given) | 1.5% |
| CC(C)CN(C)c1ccc(C(=O)N2CCCC2c2cnn(C)c2)cn1 (stereo not given) | -6.28% |
| COc1ccc(CNCC(C)Oc2ccccn2)cc1Br (stereo not given) | 0.831% |
| CCc1nc(C2CCCN2CC(=O)Nc2c(C)nn(C)c2C)no1 (stereo not given) | -5.34% |
| Cn1c(Cn2cccn2)nnc1C1CCCN(c2ccncc2)C1 (stereo not given) | 11.4% |
| CN(C)C(=O)N1CCC2(CCCN(Cc3cnn(C)c3)C2)C1 (stereo not given) | 1.42% |
| O=C(C1=CCCC1)N1CCC[C@]2(C[C@@H](Oc3ncccc3F)CO2)C1 | 6.71% |
| Cn1ccc(C(=O)NC2CCC23CCN(C(=O)N2CCCC2)CC3)c1 (stereo not given) | -9.67% |
| Cc1cc(C)c2nc(CN3CCOC(CCO)C3)cc(O)c2c1 (stereo not given) | 5.2% |
| CNS(=O)(=O)c1ccc(C(=O)NC2CCc3nc(C)cn3C2)o1 (stereo not given) | 6.53% |
| O=C(CN1CCC(C(=O)c2cc(F)ccc2F)CC1)NC1CCCC1 | -3.6% |
| Cc1ncsc1CCC(=O)NCc1cc2n(n1)CCN(C(=O)N(C)C)C2 | -4.18% |
